Structures are written as SMILES. Results filed as inconclusive are left out. Active and inactive are the calls of the source. The call rests on the fitted dose curve; in most records, active means well fitted inhibition curve with a large enough effect; inconclusive means small, poorly fitted or top-dose-only effect; inactive means flat fitted curve, though single readings scatter.
On the % scale 0 is the no-effect control and ±100 the full control effect; potency means the concentration at half of the fitted maximal effect.

In this assay the test system is HEK293. Briefly: Cytotoxic Profiling of Annotated Libraries Using Quantitative High-Throughput Screening (AID 1296008). Further: nearly all actives have a fitted effect of over 60% in size. To be noted: Five cell lines viability, CellTiter-Glo ATP luminescence, 48-72 h; max response: active compounds read low. An outline of the steps:
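Compounds were pin-transferred onto cells and incubated 48 or 72 hr at 37 degree Celsius, 95% humidity. CellTiter-Glo was added, plates sat 10 min at room temperature, then ATP-coupled luminescence was imaged as the viability read-out.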
For the compound `CCCCCCOc1cc2c(cc1N(C)c1ncc(C(=O)O)cn1)C(C)(C)CCC2(C)C`, the max response is 3.1% (inactive).
On to `CCNCc1nc2c(N)nc3ccccc3c2n1CC(C)(C)O`, for which the max response was -9.18% (inactive).
Turning to `O=C(O)c1ccccc1NCCc1ccccc1`, the max response is 1.97% (inactive).
As to `CC(C)[C@@H](CS(=O)(=O)C(C)C)N1C(=O)[C@@](C)(CC(=O)O)C[C@H](c2cccc(Cl)c2)[C@H]1c1ccc(Cl)cc1`, the Potency was 16.6 µM (active).
Regarding `C=C1C[C@@]23CCC4[C@@](C)(CCC[C@@]4(C)C(=O)OC)C2CC[C@@H]1C3` (stereo partly drawn), the compound was called inactive.
On to `CC(C)(C)c1cc(Br)cc([C@H](CC(=O)O)NC(=O)CNC(=O)c2cc(O)cc(NC3=NCC(O)CN3)c2)c1` (stereo partly drawn), for which the max response is -3.62% (inactive).
Take `Cc1c(NC(=O)c2cc(C(N)=O)nc3cc(F)ccc23)c(C(F)(F)F)nn1Cc1ccc(C#N)cc1`: the Potency is 0.0862 µM (active).
On to `O=C1NC(=O)C(c2cn3c4c(cccc24)CCC3)C1c1c[nH]c2ccccc12` (stereo not drawn), for which the Potency was 1.03 µM (active).
For the compound `CCC(C(=O)O)c1ccc(N2Cc3ccccc3C2=O)cc1` (stereo not drawn), the max response was -2.44% (inactive).
`COc1cc2ncnc(N3CCC(Oc4cnc5ccccc5n4)C3)c2cc1OC` (stereo not drawn): the Potency is 0.366 µM (active).
Still for that read-out and setting: the same measure for `CN1CCN(c2ccc(C(=O)Nc3n[nH]c4ccc(Cc5cc(F)cc(F)c5)cc34)c(NC3CCOCC3)c2)CC1`: 7.41 µM (active).
Consider `CCN(Cc1cccnc1)C(=O)CN(c1ccc(OC)nc1)S(=O)(=O)c1ccccc1C`, for which the compound was called inactive.
Consider `Cc1cnc(Nc2ccc(F)cc2Cl)nc1-c1c[nH]c(C(=O)NC(CO)c2cccc(Cl)c2)c1` (stereo not drawn), for which the Potency was 5.8 µM (active).
On to `COc1ccc(-n2[nH]c(=O)c3[nH]c4cc(Cl)ccc4c(=O)c3c2=O)c(C)c1`, for which the call was inactive.
For the compound `Cn1cncc1C(N)(c1ccc(Cl)cc1)c1ccc2c(c1)c(-c1cccc(Cl)c1)cc(=O)n2C` (stereo not drawn), the Potency is 0.259 µM (active).
Take `CCOCCOC(=O)/C=C/c1ccc(OC)cc1`: the call was inactive.
On to `CN(C)c1ccc2c(c1)OC(N)=C(C#N)C2c1cccc(C(F)(F)F)c1` (stereo not drawn), for which the Potency is 0.184 µM (active).
`c1cc(Nc2cc(C3CC3)[nH]n2)nc(Nc2ccc3nc[nH]c3c2)n1`: the Potency is 1.16 µM (active).
Regarding `CCC(C)C(=O)OC1CC(O)C23C4OCC5(C(O)CC2C1(C)C(O)O4)C3C(=O)CC1(C)C(c2ccoc2)CC2OC215` (stereo not drawn), the Potency is 2.52 µM (active).
`Cc1ccccc1NC(=O)Nc1ccc(CC(=O)N(C)[C@@H](CC(C)C)C(=O)NCC[C@H](NC(=O)[C@@H]2CCCN2S(=O)(=O)c2cc(Cl)cc(Cl)c2)C(=O)O)cc1`: the call was inactive.
As for `CC(=O)NC1=NN(C(C)=O)C(C)(c2ccccc2)S1` (stereo not drawn), the Potency was 4.11 µM (active).
Turning to `CC1(C)CCC[C@]2(C)[C@H]3CC(=O)O[C@]3(C)CC[C@@H]12`, the max response is -37.4% (inactive).
Consider `CC1(C)CC[C@]23CO[C@@]4(CCC5[C@@]6(C)CC[C@H](O[C@@H]7OC[C@H](O[C@@H]8O[C@H](CO)[C@@H](O)[C@H](O)[C@H]8O)[C@H](O)[C@H]7O[C@@H]7O[C@H](CO)[C@@H](O[C@@H]8O[C@H](CO)[C@@H](O)[C@H](O)[C@H]8O)[C@H](O)[C@H]7O)[C@@](C)(CO)C6CC[C@@]5(C)[C@]4(C)C[C@H]2OC2OCC(O)C(O)C2O)C3C1` (stereo partly drawn), for which the Potency was 2.45 µM (active).
On the same count and under the same terms, under `COc1ccc(Oc2cc(C)c(-c3csc(NC(=O)c4ccncc4)n3)c(C)c2)cc1` stands 0.326 µM (active).
On the same count and under the same terms, under `COc1cc(Nc2nc3c(s2)CCCC3c2ccc(F)cc2)ccc1-n1cnc(C)c1` (stereo not drawn) stands 11.6 µM (active); under `CN(C)c1nc(NC2CCC(NCCc3ccc(Br)cc3OC(F)(F)F)CC2)nc2ccccc12` (stereo not drawn), 5.17 µM (active).
As for `COc1cc2c(NC3CCN(CC4CCCCC4)CC3)nc(N3CCCN(C(C)C)CC3)nc2cc1OCCCN1CCCCC1`, the Potency was 3.26 µM (active).
For the compound `CC1(C)CCCC2(C)C(C(=O)O)=CCC12` (stereo not drawn), the max response is -1.36% (inactive).
Regarding `Cc1ccc(NC(=O)c2ccc(CN3CC[C@H](N(C)C)C3)c(C(F)(F)F)c2)cc1Nc1nccc(-c2cncnc2)n1`, the Potency was 5.63 µM (active).
For the compound `Cc1ccc(C(=O)N(CCCN)C(c2oc3cc(Cl)ccc3c(=O)c2Cc2ccccc2)C(C)C)cc1` (stereo not drawn), the max response was -125% (inactive).
Take `COc1cc2nc(N3CCC(N4CCCCC4)CC3)nc(NC3CCCCCC3)c2cc1OC`: the Potency is 5.17 µM (active).
Regarding `C=C1CC23CC1CCC2C12OC(=O)C(C)(CCC1O)C2C3C(=O)O` (stereo not drawn), the max response is 2.62% (inactive).
Regarding `C=CC(=O)Nc1cccc(CN2C(=O)N(c3c(Cl)c(OC)cc(OC)c3Cl)Cc3cnc(NCCCCN(CC)CC)nc32)c1`, the Potency is 16.4 µM (active).

These data come from PubChem BioAssay (NCATS).
